Legend:
Experiment in all cases: PBM binding z-score (relative to random genomic background probes); higher = stronger binding; sequences stand for … in GC…GCGATTGACAGCGTAGAATGAAGG
[1] = test system: FXR:RXRa (NR concentration 270 nM, RXRa partner concentration 90 nM)
Summary of the method: (§1)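 Custom Agilent 4×180K protein-binding microarrays carried double-stranded probes, each with a 34-nt variable region. These regions held direct-repeat seeds, single-nucleotide variants, half-site ablations and random human genomic background sequences. Ligand-free nuclear receptor dimers were incubated on the arrays for 1 h, antibodies against each partner (one per run) detected binding, and scanned fluorescence was regression-normalized. Binding z-scores take the random background probes as reference.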

[2] = test system: LXRa:RXRa (NR concentration 270 nM, RXRa partner concentration 90 nM)
Summary of the method: as §1

[3] = test system: LXRa homodimer (NR concentration 270 nM)
Summary of the method: as §1

[4] = test system: LXRb:RXRa (NR concentration 270 nM, RXRa partner concentration 90 nM)
Summary of the method: as §1

[5] = test system: LXRb homodimer (NR concentration 270 nM)
Summary of the method: as §1

[6] = test system: PPARa:RXRa (NR concentration 270 nM, RXRa partner concentration 90 nM)
Summary of the method: as §1

[7] = test system: PPARg:RXRa (NR concentration 180 nM, RXRa partner concentration 90 nM)
Summary of the method: as §1

[8] = test system: PPARg:RXRa 270nM:90nM, anti-RXR (NR concentration 270 nM, RXRa partner concentration 90 nM)
Summary of the method: as §1

[9] = test system: PPARg:RXRa 30nM:10nM, anti-RXR (NR concentration 30 nM, RXRa partner concentration 10 nM)
Summary of the method: as §1

[10] = test system: PPARg:RXRa 90nM:30nM, anti-RXR (NR concentration 90 nM, RXRa partner concentration 30 nM)
Summary of the method: as §1

[11] = test system: PPARg:RXRa DBDmut IVT, anti-RXR (DBD mutation: RXRa K156A/R161A, NR concentration 270 nM, RXRa partner concentration 90 nM)
Summary of the method: as §1

[12] = test system: PPARg:RXRa IVT, anti-PPARg (NR concentration 270 nM, RXRa partner concentration 90 nM)
Summary of the method: as §1

[13] = test system: PPARg DBDmut:RXRa IVT, anti-PPARg (DBD mutation: PPARg1 K132A/R137A, NR concentration 270 nM, RXRa partner concentration 90 nM)
Summary of the method: as §1

[14] = test system: PPARg DBDmut IVT, anti-PPARg (DBD mutation: PPARg1 K132A/R137A, NR concentration 270 nM)
Summary of the method: as §1

[15] = test system: PPARg homodimer (NR concentration 180 nM)
Summary of the method: as §1

[16] = test system: PXR:RXRa (NR concentration 270 nM, RXRa partner concentration 90 nM)
Summary of the method: as §1

[17] = test system: PXR homodimer (NR concentration 270 nM)
Summary of the method: as §1

[18] = test system: RARa:RXR (NR concentration 270 nM, RXRa partner concentration 90 nM)
Summary of the method: as §1

[19] = test system: RARa homodimer (NR concentration 270 nM)
Summary of the method: as §1

[20] = test system: RARb:RXRa (NR concentration 270 nM, RXRa partner concentration 90 nM)
Summary of the method: as §1

Sequence | PBM binding z-score [1] | PBM binding z-score [2] | PBM binding z-score [3] | PBM binding z-score [4] | PBM binding z-score [5] | PBM binding z-score [6] | PBM binding z-score [7] | PBM binding z-score [8] | PBM binding z-score [9] | PBM binding z-score [10] | PBM binding z-score [11] | PBM binding z-score [12] | PBM binding z-score [13] | PBM binding z-score [14] | PBM binding z-score [15] | PBM binding z-score [16] | PBM binding z-score [17] | PBM binding z-score [18] | PBM binding z-score [19] | PBM binding z-score [20]
TCTTGTAGATCAGCAGGTCAAGAAAGCTGGCCAA | 1.17 | 1.55 | 0.209 | 1.59 | -0.222 | 2.5 | 0.457 | 2.37 | 2.48 | 2.59 | 1.57 | 1.61 | -0.677 | -0.699 | 0.129 | 1.6 | -0.4 | 2.18 | -0.58 | 2.01
CCTAGGAGGACAGAAGGTCAGAGCTGTCCGCTTT | 1.3 | 1.59 | 0.0675 | 1.11 | -0.837 | 1.93 | 0.741 | 2.08 | -0.108 | 1.7 | 0.0548 | 0.781 | -1.45 | -0.918 | 0.868 | 1.59 | -0.0903 | 1.98 | 0.629 | 3.02
AGAACGAGGGCACGCTGAGTTGATTGCAGAGTAG | 0.793 | 0.4 | -0.818 | -0.114 | -1.35 | 1.94 | 1.71 | 1.83 | 0.402 | 1.15 | 4.08 | 3.53 | 0.256 | 0.126 | 0.222 | 1.56 | -0.0942 | 0.717 | -0.751 | 2.36
GGAACGAGGGCAAATTGATAGCAGAGTTTGATGG | 0.902 | 0.348 | -0.101 | 0.452 | -0.144 | 1.73 | 1.16 | 0.944 | 0.134 | 0.629 | 3.46 | 2.68 | 0.618 | -0.23 | 0.358 | 0.625 | 0.703 | 0.402 | -0.436 | 2.23
GCTATTAGTTGAAAGGGCAACAGAATGATTCTCG | 0.533 | 0.675 | 0.402 | 0.947 | -0.00324 | 2.47 | 3.11 | 4.2 | 2.77 | 4.54 | 0.52 | 1.11 | 0.63 | 0.276 | 1.36 | 0.774 | 0.784 | 1.47 | 1.15 | 2.09
ATATGTAGGTTAGCTGGGGTCATGCAGACTAGGC | 4.32 | 5.63 | 1.92 | 4.51 | 0.764 | 5.44 | 6.19 | 5.5 | 3.22 | 5.13 | 6.73 | 6.58 | 3.11 | 1.46 | 3.23 | 6.14 | 2.18 | 5.87 | 1.4 | 3.44
TGAATGAGGTTACAGATCAGGGAACGTGGCGTCG | 1.82 | 1.45 | -0.368 | 0.694 | 0.104 | 2.94 | 2.65 | 3.06 | 1.45 | 2.65 | 2.62 | 3.25 | 0.697 | 0.0776 | 0.777 | 0.892 | -0.64 | 1.67 | 0.0673 | 1.9
